Only some compounds are listed: those with a hit (about 0.5% of all), similar ones and a draw of the others.
E coli growth-1 – reduces bacterial viability in AddAB counter-screen. E. coli V3065 growth, OD600 absorbance, 18 h. inhibition, % at 11.9 µM. 0.27% of 330,000 active. AID 449728;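 active = inhibition above the campaign's mean inhibition across all tested compounds plus 3 SD, cut at about 9.9% in these data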;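 also: uninfected addAB+ strain grown without phage in ampicillin broth; 0% = DMSO wells and 100% = ciprofloxacin 0.95 µg/ml wells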
phage Ecoli inh – E. coli growth loss with phage present; growth absorbance; inhibition, % at 11.9 µM; 0.26% of 360,000 active; AID 651602; in the data active = inhibition above about 11%
Tat export inh – inhibitors of E. coli Tat protein transport; E. coli MC4100 TorA-mCherry Tat export, fluorescence; inhibition, % at 10 µM; 0.036% of 340,000 active; AID 488895;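 active = mean replicate inhibition at least 50% and at least half of replicates individually reaching 50%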;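 also: exported cargo escapes ClpAP degradation while cytoplasmic cargo is degraded and loses fluorescence; 0% = median of neutral control wells and 100% = median of NaSCN control wells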
E coli growth-2 – E. coli growth inhibition. Escherichia coli growth, OD600, 23 h; stronger effect = lower value. OD600 absorbance (test concentration not listed). 0.21% of 330,000 active. AID 1053175;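 active = OD600 absorbance below the run mean of sample wells minus 3.6 SD, in any replicate, cut at about 0.56 in these data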
AddAB inh – less growth of phage-infected E. coli with AddAB; E. coli expressing H. pylori AddAB, absorbance growth; inhibition, % at 11.9 µM; 0.29% of 330,000 active; AID 435030; in the data active = inhibition above about 12%;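 also: 0% = vehicle wells of infected cells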
AddAB confirm – growth loss of T4-infected E. coli expressing H. pylori AddAB, confirmed. inhibition, % at 11.9 µM. 64% of 880 active. shares compounds with AddAB inh. E. coli V3065 expressing H. pylori AddAB, T4 phage, OD; T4 phage with gene 2 nonsense mutations. AID 488942;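 active = mean inhibition above a set limit taken from the earlier primary screen, cut at about 13% in these data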;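 also: higher means less bacterial growth since AddAB block lets phage replicate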
RecBCD counter – counter-screen: growth loss of RecBCD+ E. coli with mutant T4 phage | shares compounds with AddAB inh | E. coli V66 + mutant T4 phage, OD growth | inhibition, % at 11.9 µM | 73% of 880 active;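 active = mean inhibition above the mean of solvent-only control wells plus 3 SD, cut at about 4% in these data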;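 also: optical density read after an 18 h incubation at 37 °C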
bact viab count – counter-screen: bacterial growth inhibition. shares compounds with AddAB inh. bacterial viability, absorbance (AddAB counterscreen). inhibition, % at 11.9 µM. 35% of 880 active. AID 488956; in the data active = inhibition above about 25%
RecBCD conf – confirmation: growth loss of phage-infected RecBCD+ E. coli (RecBCD inhibitor screen); AID 651982; shares compounds with phage Ecoli inh; E. coli V66 + T4 2- phage, growth OD; 45% of 890 active; inhibition, % at 11.9 µM;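 active = mean inhibition over triplicates exceeding the hit threshold derived in the original primary screen, cut at about 11% in these data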
Ecoli viability – bacterial viability inhibition counter-screen for RecBCD | shares compounds with phage Ecoli inh | E. coli viability, absorbance (OD) growth | inhibition, % at 11.9 µM | 29% of 890 active; in the data active = inhibition above about 20%;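 also: E. coli strain V66 grown with compound alone and no phage infection; 0% = bacteria with DMSO vehicle only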
AddAB counter – growth loss of phage-infected AddAB E. coli, RecBCD counter-screen | shares compounds with phage Ecoli inh | E. coli expressing H. pylori AddAB + T4 phage, OD growth; gene 2 mutant T4, recBCD-deleted host | inhibition, % at 11.9 µM | 45% of 890 active | AID 651984;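 active = mean inhibition above the solvent-only control wells' mean plus 3 SD, cut at about 22% in these data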;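 also: higher means less bacterial growth from phage killing when AddAB is blocked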
Active calls of the source: *; . = no result given.

SMILES	E coli growth-1	phage Ecoli inh	Tat export inh	E coli growth-2	AddAB inh	AddAB confirm	RecBCD counter	bact viab count	RecBCD conf	Ecoli viability	AddAB counter
Cc1cc(-c2ccccc2)n(-c2cc(NN=Cc3ccccc3O)ncn2)n1	.	.	.	0.71	.	.	.	.	.	.	.
COc1ccc(C2C=CCN(C(=O)C3CCCC3)C(Cc3ccccc3)C(=O)N2Cc2ccc(F)cc2)cc1 (stereo unspecified)	.	.	.	0.7	.	.	.	.	.	.	.
Cc1ccc(C(C)C)c(OCc2ccc(C(=O)N/N=C/c3ccc(O)cc3O)cc2)c1	15*	27*	-7	.	13*	15*	18*	20	14*	17	24*
CC(C)(C)OC(=O)NCCCCC(NC(=O)c1nc[nH]c1C(=O)NCc1ccccc1)C(=O)OC(C)(C)C (stereo unspecified)	.	.	.	0.69	.	.	.	.	.	.	.
O=c1cc2oc3cc(O)c(O)cc3c(-c3ccccc3[N+](=O)[O-])c-2cc1O	12*	11*	0	0.78	13*	10	12*	4	7	8	9
O=C(CN1CCCc2ccccc21)N/N=C/c1ccccc1	-2	3	10	.	3	.	.	.	.	.	.
CCOc1ccc(NC(=O)Cn2cc(C(C)=O)c3ccccc32)cc1	-2	3	-6	0.73	1	.	.	.	.	.	.
Cc1ccc(C(=O)N/N=C\c2ccc([N+](=O)[O-])o2)cn1	20*	18*	-14	.	84*	101*	14*	36*	7	6	97*
CCOC(=O)c1c(-c2ccccc2)csc1NC(=O)CCN1C(=O)c2ccccc2C1=O	-1	3	1	0.72	5	.	.	.	.	.	.
c1ccc(-c2nnc(-c3ccccn3)nc2NC2CCCCC2)cc1	18*	14*	-10	0.41*	16*	20*	15*	14	6	6	18
CCCOc1ccc(C(=O)NC(=S)N2CCN(c3cc4c(cc3F)c(=O)c(C(=O)O)cn4CC)CC2)cc1	97*	98*	62*	0.084*	99*	103*	101*	105*	103*	103*	101*
Nc1nc(N)c2c(ccc3nccc32)[nH]1	95*	96*	11	.	93*	97*	91*	102*	101*	103*	102*
O=C(Nc1cccnc1)Nc1ccccc1Cl	0	4	-7	0.7	0	.	.	.	.	.	.
Cc1c(OC(C)C(=O)N[C@H](C(=O)O)c2ccccc2)ccc2c3c(c(=O)oc12)CCCC3 (stereo partly specified)	-1	2	-1	0.74	3	.	.	.	.	.	.
CN[C@@H]1[C@H](O)[C@H](NC)[C@H]2O[C@@]3(O)C(=O)C[C@@H](C)O[C@H]3O[C@@H]2[C@H]1O	34*	52*	119*	0.51*	35*	78*	47*	57*	58*	35*	75*
Oc1ccc(-c2nc3ccccc3nc2-c2ccccc2)cc1	0	33*	-1	0.7	0	.	.	.	-1	-1	-1
CCOc1ccc(C(O)=C2C(=O)C(=O)N(CCOCCO)C2c2ccccc2)cc1 (stereo unspecified)	.	.	.	0.67	.	.	.	.	.	.	.
O=C(N/N=C/c1ccc(O)c(O)c1O)/C(=C/c1ccc([N+](=O)[O-])cc1)NC(=O)c1ccccc1	20*	15*	7	.	16*	6	9.5*	2	0	3	2
COc1ccc(NC(=O)c2cccc(Cn3cc(Br)c([N+](=O)[O-])n3)c2)c(C)c1	-2	2	-18	0.64	2	.	.	.	.	.	.
Cc1onc(-c2ccccc2)c1C(=O)NC(=S)NNC(=O)c1ccccc1O	25*	24*	2	0.62	24*	25*	24*	25	14*	17	29*
O=C(CNc1ccccc1)N/N=C/c1ccc([N+](=O)[O-])o1	16*	12*	3	.	17*	84*	12*	28*	10	9	59*
Oc1ccc2ccccc2c1/C=N/Nc1nnc(-c2ncc[nH]2)c2ccccc12	14*	17*	3	.	19*	22*	24*	23	17*	22*	27*
CCCCCCCCCCCCN1C(CC(C)=O)c2cc(F)cc(F)c2S1(=O)=O (stereo unspecified)	.	.	.	0.67	.	.	.	.	.	.	.
CC(=NNC(=O)CC1C(=O)NN=C1C)c1cccs1 (stereo unspecified)	.	.	.	0.69	.	.	.	.	.	.	.
COc1ccc(N/N=C(/N=Nc2nc(C)cc(=O)[nH]2)c2ccccc2)cc1	20*	22*	-17	.	19*	24*	20*	21	14*	13	19
SMILES	E coli growth-1	phage Ecoli inh	Tat export inh	E coli growth-2	AddAB inh	AddAB confirm	RecBCD counter	bact viab count	RecBCD conf	Ecoli viability	AddAB counter
CC[C@H]1OC(=O)[C@H](C)[C@@H](O[C@H]2C[C@@](C)(OC)[C@@H](O)[C@H](C)O2)[C@H](C)[C@@H](O[C@@H]2O[C@H](C)C[C@H](N(C)C)[C@H]2O)[C@](C)(O)C[C@@H](C)CN(C)[C@H](C)[C@@H](O)[C@]1(C)O	101*	101*	121*	.	100*	99*	101*	102*	103*	104*	104*
COC(=O)C1=C(C(=O)OC)C2N(Cc3ccccc3)c3ccccc3[C@@]23CC(CO)N(C(=O)NC2CCCC2)C3=N1 (stereo partly specified)	.	.	.	0.69	.	.	.	.	.	.	.
NC(=NOC(=O)Nc1ccccc1)c1ncc([N+](=O)[O-])s1	.	.	.	0.65	.	.	.	.	.	.	.
CCOc1ccc(OCC(=O)Nc2ccccc2C(F)(F)F)cc1	0	4	2	0.71	-1	.	.	.	.	.	.
O=C(Nc1cccnc1)c1ccc([N+](=O)[O-])s1	69*	17*	-4	0.07*	99*	100*	18*	47*	8	11	86*
CC(C)(C)c1ccc(OCCCC(=O)NNC(=O)c2ccccc2O)cc1	14*	13*	11	0.71	20*	7	10*	4	8	8	9
O=C(NC1CC1)C1=CC(C2CCCCC2)CC(OCCCCO)O1 (stereo unspecified)	.	.	.	0.7	.	.	.	.	.	.	.
O=C(O)CSc1nnc(-c2ccccc2O)n1Cc1ccccc1	0	2	12	0.71	-4	.	.	.	.	.	.
O=c1cc2oc3cc(O)c(O)cc3c(-c3ccccc3O)c-2cc1O	.	.	1	0.72	.	.	.	.	.	.	.
NC(=O)N/N=C/c1ccc([N+](=O)[O-])o1	101*	63*	-2	.	101*	98*	40*	98*	34*	57*	103*
COc1ccc(/C=C2\SC(=O)N(CC(=O)NNC(=O)c3ccccc3O)C2=O)cc1OC	18*	16*	-6	.	23*	20*	14*	16	6	9	16
